Reference: publication PMC4336329 (PLoS ONE, 2015)
Hit rate of the full screen: of about 310,000 compounds, about 14,000 (4.5%) showed an effect of 50% or more. Effects have a minus sign here. Many of the other results were omitted from the sample, so strong results are more common in it than they were.

These compounds were tested against human ether-à-go-go-related gene (hERG) potassium channel (human, UniProt Q12809) (assay: primary screen, population patch clamp on CHO cells stably expressing hERG; higher = less effect of the substance).
Chain of human ether-à-go-go-related gene (hERG) potassium channel (Q12809 whole entry, looked up): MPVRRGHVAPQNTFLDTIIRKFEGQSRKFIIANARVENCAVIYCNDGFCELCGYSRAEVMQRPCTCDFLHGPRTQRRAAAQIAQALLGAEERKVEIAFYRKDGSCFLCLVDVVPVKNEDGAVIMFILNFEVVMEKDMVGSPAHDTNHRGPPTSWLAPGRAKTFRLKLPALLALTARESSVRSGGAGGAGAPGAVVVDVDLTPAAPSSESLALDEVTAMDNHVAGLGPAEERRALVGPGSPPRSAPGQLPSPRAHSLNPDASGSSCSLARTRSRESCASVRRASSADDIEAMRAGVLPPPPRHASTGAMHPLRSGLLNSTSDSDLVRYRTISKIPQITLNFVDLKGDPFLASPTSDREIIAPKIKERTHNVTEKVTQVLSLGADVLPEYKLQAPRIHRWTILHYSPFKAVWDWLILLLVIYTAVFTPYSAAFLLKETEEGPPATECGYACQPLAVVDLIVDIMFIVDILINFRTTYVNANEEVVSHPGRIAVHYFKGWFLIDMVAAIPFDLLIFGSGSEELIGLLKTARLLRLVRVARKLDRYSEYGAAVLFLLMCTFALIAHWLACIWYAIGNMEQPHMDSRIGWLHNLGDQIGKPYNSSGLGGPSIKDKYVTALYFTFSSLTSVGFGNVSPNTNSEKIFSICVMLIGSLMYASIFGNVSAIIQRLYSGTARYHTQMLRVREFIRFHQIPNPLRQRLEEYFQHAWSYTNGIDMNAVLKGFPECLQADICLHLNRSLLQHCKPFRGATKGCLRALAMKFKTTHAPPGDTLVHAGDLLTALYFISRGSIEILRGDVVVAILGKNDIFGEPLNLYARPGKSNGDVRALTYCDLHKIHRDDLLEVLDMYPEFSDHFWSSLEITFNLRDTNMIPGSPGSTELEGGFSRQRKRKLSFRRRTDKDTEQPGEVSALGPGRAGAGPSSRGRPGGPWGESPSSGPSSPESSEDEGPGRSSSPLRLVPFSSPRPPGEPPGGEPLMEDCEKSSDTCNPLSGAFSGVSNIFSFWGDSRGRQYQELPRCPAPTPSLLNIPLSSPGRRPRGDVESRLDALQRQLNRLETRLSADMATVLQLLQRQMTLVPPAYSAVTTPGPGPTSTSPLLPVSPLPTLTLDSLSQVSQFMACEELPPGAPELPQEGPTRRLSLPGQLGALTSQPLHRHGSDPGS
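Further: peak tail current of the secondary pulse compared with the same well before compound.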

Structure (SMILES) | hERG current change (%, negative = inhibition) at 10uM [%]
COc1cc(C(=O)Nc2cc(C)cc(C)c2)c(-n2cnnn2)cc1OC | 14.7
Clc1ccc(CN2CCC(c3ccccc3)CC2)cc1 | -59.1
COc1cccc(-n2c(SCC(=O)NC3CCCC3)nnc2-c2ccco2)c1 | -73.7
O=C(CCn1c(=O)c2ccccc2n(Cc2cc(=O)n3ccccc3n2)c1=O)NCc1ccco1 | -4.21
CCC(C)NCC(=O)Nc1ccc([N+](=O)[O-])cc1C(=O)Nc1ccccc1F (stereo not drawn) | -34.7
N=c1c(C(=O)NCC2CCCO2)cc2c(=O)n3ccccc3nc2n1C1CCCCC1 (stereo not drawn) | -77.3
CC1(C)CC2CN(C(=O)Cc3ccccc3)C(C)(C2)C1 (stereo not drawn) | 0.0688
CCOC(=O)C1(CC2CCCCO2)CCN(Cc2nc(C(C)C)cs2)CC1 (stereo not drawn) | -5.24
O=C(CN(Cc1ccccc1)S(=O)(=O)c1ccc(F)cc1)NCc1cccnc1 | -57.8
O=C(/C=C/c1ccco1)N1CCN(c2ccccc2)CC1 | -1.71
O=C(CSc1nnc(-c2ccccc2F)o1)N1CCNC1=O | -32.1
Cc1cc(C)c(OCCCCN2CCNCC2)c(C)c1.O=C(O)C(=O)O | 9.44
CC(C)n1cnc2c(NCc3ccccc3)nc(NCc3ccccc3)nc21 | 0.281
O=C(CNC(=O)c1cccc(Br)c1)N/N=C/c1ccc[nH]1 | 22.5
CCOc1ccccc1NC(=O)NCc1ccc2c(c1)OCO2 | 22.4
COc1ccc(OC)c(NC(=O)CCCNC(=O)c2ccc(Cl)cc2)c1 | -9.27
COc1ccccc1N1CCN(C(=O)Nc2cccc(C)c2)CC1 | -3.99
OC(COC(c1ccc(F)cc1)c1ccc(F)cc1)CN1CCc2ccccc2C1 (stereo not drawn) | -73.7
Cc1ccc(-c2nn(CC(=O)N3CCOCC3)c(=O)c3ccccc23)cc1S(=O)(=O)N(C)C | -22.6
CCOC(=O)CSc1nc2sc3c(c2c(=O)[nH]1)CC(C)(C)OC3 | 0.154
CC(=O)C(c1ccccc1)C(c1ccccc1)C(C)[N+](=O)[O-] (stereo not drawn) | 14.3

Structure (SMILES) | hERG current change (%, negative = inhibition) at 10uM [%]
CCOC(=O)Cn1c(C)nc2c(C(=O)OCC)sc(C)c2c1=O | -5
COc1ccc(S(=O)(=O)N2CCCCCC2)cc1C(=O)N(C)Cc1cccs1 | -40.5
O=C(NCCC1=CCCCC1)c1c(O)nc2ccccn2c1=O | 0.215
Cn1nc(C(=O)NC2CCCC2)c2ccccc2c1=O | 1.63
COc1ccc(-n2cnnc2SCC(=O)Nc2cc(S(=O)(=O)N3CCCCC3)ccc2C)cc1 | -84
COc1ccc([N+](=O)[O-])cc1NC(=O)c1cccs1 | 4.41
CCCCN1C(N)=NC[C@@H]1c1ccccc1 | -2.61
Cc1cc(C)c(NC(=O)C2CCCN2CCOC(=O)c2ccccc2)c(C)c1.Cl (stereo not drawn) | -26
CCN(Cc1ccccc1)C(=O)C1CCN(C(=O)Nc2ccccc2)CC1 | 14.8
COc1ccc(Br)c(C(=O)N2CCN(S(=O)(=O)c3cccs3)CC2)c1 | -9.75
CC(=O)c1cccc(NC(=O)C(NC(C)C)c2ccccc2)c1 (stereo not drawn) | 10.5
CCOC(=O)c1cc(-c2ccccc2)sc1NC(=O)C(C)C | 13.8
C=CCNC(=O)/C(=C\c1ccc(OC)cc1)NC(=O)c1ccc([N+](=O)[O-])cc1 | -77.1
CCN(CC(=O)NCc1ccc(Cl)cc1)C(=O)CCc1ccccc1O | -54.1
O=c1[nH]c2ccc(Br)cc2c(-c2ccccc2)c1N1CCOCC1 | 7.5
CC(C)(C)NC(=O)/C=C/c1cccc(C(F)(F)F)c1 | -8.66
CCCCn1cnc2cc(NCc3cccc(OC)c3O)ccc21 | -51.2
O=C(c1ccc(N2CCN(C(=O)c3ccccc3)CC2)cc1)c1cccc(F)c1 | -74.5
C/C(=N\NC(=O)COc1ccc(C(C)(C)C)cc1)c1ccc(N2CCOCC2)cc1 | 5.99
CCOc1ccc(N2CC(C(=O)N3CCCC3)CC2=O)cc1 (stereo not drawn) | -4.65
O=[N+]([O-])c1cccc(S(=O)(=O)[N-]c2nc3ccccc3nc2-n2cc[n+](Cc3ccccc3)c2)c1 | -5.11
